# The panel holds about 83,000 compounds, 20% with a hit somewhere; the sample as a whole holds those more often.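 Plates (96-well) were seeded with cells, treated with compound at one concentration, and incubated for 48 hours before percent growth was determined.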 Activity calls are given as the source filed them. Rule for the calls: active = growth percent below 10; inactive = the rest.
# Test system: MDA-MB-468 breast
# Experiment: NCI-60 one-dose screen, 48 h (100 = growth as untreated, 0 = no growth, -100 = all killed)
# Conditions: 10 µM unless noted
row,Structure (SMILES),growth
1,C#CCOc1ccc2ncnc(Nc3ccc(NC(=O)CCl)cc3)c2c1,-57.7% (active)
2,COc1ccc(/C(C)=C(\c2ccc(Cl)cc2)c2ccc(OCCN3CCCCCC3)cc2)cc1,16.1% (inactive)
3,O=c1cc(CP(=O)(O)O)c2cc(O)c(-c3ccccc3)cc2o1,99.1% (inactive)
4,O=[N+]([O-])c1ccccc1S(=O)c1ccccc1[N+](=O)[O-],40.1% (inactive)
5,COc1cc(-c2csc(NC(=O)Nc3cc(Cl)cc(Cl)c3)n2)cc(OC)c1OC,-6.75% (active)
6,COc1cccc2c1[C@H](OC)[C@]13O[C@@]1(C2=O)[C@H](O)[C@H](C)[C@@](O)(C(=O)[C@@H]1O[C@H]1C)[C@@H]3O,-40.5% (active)
7,CN(Cc1ccccc1)c1nc(Cl)c(C2CC(c3ccc(Cl)cc3)=Cc3[nH][nH]c(=O)c32)s1 (stereo not given),106% (inactive)
8,CCCCCCCCCCCCCCCCCC1=NCCN1CCNC(C)=O,114% (inactive)
9,Cc1ccc(-c2c(-c3ccccc3)c(=O)oc3ccc(C)cc23)cc1,97.3% (inactive)
10,C=C(C)[C@@H]1CCC[C@]2(C(=O)O)CC[C@]3(C)[C@@H](CC[C@@H]4[C@@]5(C)C/C(=C/c6ccncc6)C(=O)C(C)(C)[C@@H]5CC[C@]43C)[C@@H]12,16.6% (inactive)
11,O=C(Nc1cccc(Cl)c1)c1ccc(Cl)cc1Cl,96.9% (inactive)
12,COc1ccccc1NC(=O)n1c(=O)cc(C)c2ccc(O)cc21,96.3% (inactive)
13,Cc1c(Cl)cccc1NC(=O)CN1CCOCC1,107% (inactive)
14,COc1cc2c(cc1OC)C(=O)/C(=C/c1cc(-c3ccc4c(c3)OCO4)n[nH]1)C2,-26.4% (active)
15,Cn1c2ccccc2c2c3[nH][nH]c(=O)c3c3c4ccccc4[nH]c3c21,49.5% (inactive)
16,Oc1ccc(CNNc2ccnc3c(O)cccc23)c2cccnc12,64.3% (inactive)
17,CC(=O)Nc1nc2c(s1)C1=CC[C@H]3[C@@H]4CC[C@H](C(C)=O)[C@@]4(C)CC[C@@H]3[C@@]1(C)CC2,69.7% (inactive)
18,CCCCCCCCCCCC(=O)OCCNC(=O)C[n+]1ccccc1,101% (inactive)
19,C=COC(=O)C(C)(C)C,106% (inactive)
20,Brc1ccc2[nH]cc(-c3nc(-c4c[nH]c5ccncc45)cs3)c2c1,-71.4% (active)

row,Structure (SMILES),growth
1,N#Cc1c(-c2ccccc2)cc(-c2ccccc2)n(CCCCCCC(=O)O)c1=O,88.9% (inactive)
2,C=C(C)[C@@H]1CC[C@]2(C(=O)NC(C)=O)CC[C@]3(C)[C@H](CC[C@@H]4[C@@]5(C)CCCNC(C)(C)[C@@H]5CC[C@]43C)[C@@H]12,-20.3% (active)
3,Cc1cc(N2CCCCC2)nc(N(CCNc2ccnc3cc(Cl)ccc23)Cc2ccco2)n1,-0.362% (active)
4,CCOC(=O)Nc1cccc(-n2cnc3cc(-c4ccc(O)cc4)ccc32)c1,20.4% (inactive)
5,CCN(CC)CCNc1c(C)cc(CO)c(Cl)c1C,-8.33% (active)
6,CCCCCCCCCCC(CN(CC)CC)C(O)c1ccccc1 (stereo not given),-61.2% (active)
7,CC1CCC(C(=O)O)N1 (stereo not given),106% (inactive)
8,Nc1nc2ccccc2c2c(=O)c3cc(F)ccc3sc12,-27.2% (active)
9,Cc1cccc2c(N)c3ccccc3nc12,-60.5% (active)
10,O=C(NC1C(O)OC(CO)C(O)C1O)NS(=O)(=O)c1ccc(Cl)cc1 (stereo not given),108% (inactive)
11,COc1cc(/C=C2\C(=O)Nc3ccccc32)ccc1OCc1ccc(F)cc1,102% (inactive)
12,Cc1ccc(CNc2ccc3nc(CCC(C)C)[nH]c3c2)cc1,78.3% (inactive)
13,NC(CSC(c1ccccc1)(c1ccccc1)c1ccc(Cl)cc1)C(=O)O (stereo not given),-6.09% (active)
14,CS(=O)(=O)Nc1cncc(-c2ccc3ncnc(Nc4cncc(Cl)c4)c3c2)c1,16.7% (inactive)
15,Cc1ccc2sc3c(NCCCN)nc4ccccc4c3c(=O)c2c1,-6.52% (active)
16,Cc1c(Cl)cccc1NC(=O)c1sc2nc3c(cc2c1N)CCCCC3,22.4% (inactive)
17,CCOC(=O)c1ccc(NC(=O)NC2=NCCS2)cc1,29.6% (inactive)
18,CC12CCCCC1C(C(N)=O)C(=O)O2 (stereo not given),122% (inactive)
19,CC(C)C[C@H](C(=O)N[C@@H](C)C(N)=O)N1CC=CCN(O)S1(=O)=O,109% [5 µM] (inactive)
20,COC(=O)N1CCN(CCNCc2ccc(NC(=O)c3ccc(C)c(C#Cc4cnc5cccnn45)c3)cc2C(F)(F)F)CC1,-8.93% (active)

# From PubChem BioAssay (NCI)
